Assay results published in the supplement of paper PMC12350171.
Structures can show the parent of a compound that is named as a salt. Values without a mark were called inactive.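 The calls were made as follows: active = normalised median growth AUC below 0.1 of DMSO control; inactive = AUC 0.1 or higher.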

Legend:
Assay in all cases: growth AUC normalised to DMSO control (median) (fraction of control); higher = less growth inhibition, active = hit call of the paper
Settings in all cases: 20 µM
P. vulgatus RND KO = test system: P. vulgatus RND KO
How it was run: (§1)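 After two overnight anaerobic passages, strains were inoculated at OD578 0.01 into mGAM in 96-well plates containing approved-drug library compounds at 20 μM and 1% DMSO. Growth was followed by reading OD578 hourly for 24 h within an anaerobic incubator. Area under the curve, taken by the trapezoidal rule up to the start of stationary phase, was normalised to same-plate vehicle wells, and the median of three biological replicates is listed.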

P. vulgatus WT = test system: P. vulgatus WT
How it was run: as §1

[1] = test system: S. enterica typhimurium WT
How it was run: as §1

[2] = test system: S. enterica typhimurium tolC KO
How it was run: as §1
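Also: active when median AUC fell below 0.1.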

Compound	growth AUC normalised to DMSO control (P. vulgatus RND KO)	growth AUC normalised to DMSO control (P. vulgatus WT)	growth AUC normalised to DMSO control [1]	growth AUC normalised to DMSO control [2]
OC[C@H]1O[C@@H](n2cnc3cncnc32)[C@H](O)[C@@H]1O [Nebularine]	0.991	0.997	1	0.997
CC(=O)NS(=O)(=O)c1ccc(NC(=O)c2ccccc2C(=O)O)cc1 [Phthalylsulfacetamide]	0.999	0.997	1	1
Nc1nc2[nH]cnc2c(=S)[nH]1 [Tioguanine]	1.01	1	0.907	0.876
C[C@H]1COc2c(N3CCN(C)CC3)c(F)cc3c(=O)c(C(=O)O)cn1c23 [Levofloxacin]	0.014 (active)	0.0149 (active)	0.00504 (active)	0.00559 (active)
CCNC(=O)CCC/C=C\C[C@@H]1[C@@H](/C=C/[C@@H](O)CCc2ccccc2)[C@H](O)C[C@@H]1O [Bimatoprost]	1.03	1.04	1.01	0.99
CC(C)(C)NC(=O)[C@@H]1CN(Cc2cccnc2)CCN1C[C@@H](O)C[C@@H](Cc1ccccc1)C(=O)N[C@H]1c2ccccc2C[C@H]1O [Indinavir sulfate]	1	0.984	0.997	0.994
CO/N=C(\C(=O)N[C@@H]1C(=O)N2C(C(=O)[O-])=C(C[n+]3cccc4c3CCC4)CS[C@H]12)c1csc(N)n1 [Cefpirome sulfate]	0.0131 (active)	0.00672 (active)	0.00453 (active)	0.00385 (active)
Cc1ccc(S(=O)(=O)NCl)cc1 [Chloramine-T hydrate]	1	0.997	0.996	1
O=C(O)c1cc(=O)c2ccccc2o1 [Chromocarb]	0.981	1	0.998	1
C[C@@H]1CCO[C@H]2Cn3cc(C(=O)NCc4ccc(F)cc4F)c(=O)c(O)c3C(=O)N12 [Dolutegravir]	0.0521 (active)	0.049 (active)	1	0.907
N=c1ccn2c(n1)O[C@H]1[C@H](O)[C@@H](CO)O[C@H]12 [Ancitabine hydrochloride]	0.971	0.978	1.01	0.991
N[C@@H](CSCCCO)C(=O)O [Fudosteine]	1	0.987	0.996	1
CCCc1c2oc(C(=O)O)cc(=O)c2cc2c(=O)cc(C(=O)O)n(CC)c12 [Nedocromil sodium]	1.02	1.03	0.992	0.995
C/C(O)=C(\C#N)C(=O)Nc1ccc(C(F)(F)F)cc1 [Teriflunomide]	0.969	0.982	1	0.88
O=S(=O)(c1cccc2cnccc12)N1CCCNCC1 [Fasudil Hydrochloride]	1	1	1	1.01
Cn1cc([S+](C)[O-])c(=O)c2ccc(F)cc21 (stereo not given) [Flosequinan]	1.04	1.03	0.992	0.99
CC1(C)S[C@@H]2[C@H](NC(=O)C(C(=O)O)c3ccccc3)C(=O)N2[C@H]1C(=O)O (stereo not given in full) [Carbenicillin disodium salt]	0.0099 (active)	0.00958 (active)	0.0868 (active)	0.00344 (active)
COc1ccc(C(=O)c2ccc(C)cc2)c(O)c1 [Mexenone]	0.999	1	1	0.931

Compound	growth AUC normalised to DMSO control (P. vulgatus RND KO)	growth AUC normalised to DMSO control (P. vulgatus WT)	growth AUC normalised to DMSO control [1]	growth AUC normalised to DMSO control [2]
Nc1cc(C(Cl)=C(Cl)Cl)c(S(N)(=O)=O)cc1S(N)(=O)=O [Clorsulon]	1.02	0.998	1	0.999
C[C@H](O)[C@H](O)[C@H]1CNc2[nH]c(N)nc(=O)c2N1 [Sapropterin dihydrochloride]	1.04	1.05	1.01	0.977
CCC[C@@H]1C[C@@H](C(=O)N[C@@H]([C@H]2O[C@H](SC)[C@H](OP(=O)(O)O)[C@@H](O)[C@H]2O)[C@H](C)Cl)N(C)C1 [Clindamycin Phosphate]	0.844	0.895	1	0.961
COc1c(-c2ccc3cc(NS(C)(=O)=O)ccc3c2)cc(-n2ccc(=O)[nH]c2=O)cc1C(C)(C)C [Dasabuvir]	0.831	0.827	1	0.94
O=C(O)c1cc(=O)[nH]c(=O)[nH]1 [Orotic acid]	0.976	0.993	1	1.01
COc1ccc(CN2CCN(C(c3ccc(F)cc3)c3ccc(F)cc3)CC2)c(OC)c1OC [Lomerizine dihydrochloride]	0.997	0.986	1.01	0.978
CC(=O)OCC(=O)[C@@]1(O)CC[C@H]2[C@@H]3CCC4=CC(=O)C=C[C@]4(C)[C@@]3(Cl)[C@@H](Cl)C[C@@]21C [Dichlorisone acetate]	0.976	0.97	0.989	0.956
C[C@@H](CN1CC(=O)NC(=O)C1)N1CC(=O)NC(=O)C1 [Dexrazoxane hydrochloride]	1.01	0.988	1.01	0.989
O=C1c2cccc3c2[C@H](CCC3)CN1[C@@H]1CN2CCC1CC2 [Palonosetron hydrochloride]	0.973	1	1	0.998
NC(=O)c1cn(Cc2c(F)cccc2F)nn1 [Rufinamide]	0.994	0.963	1	1
Cc1cccc(C)c1NC(=O)CC12CCCN1CCC2 [Pilsicainide Hydrochloride]	1.05	1.09	1	1
COCCCOc1cc(C[C@@H](C[C@H](N)[C@@H](O)C[C@H](C(=O)NCC(C)(C)C(N)=O)C(C)C)C(C)C)ccc1OC [Aliskiren hemifumarate]	1	1.05	0.997	1
COc1cc(C(=O)NC2CCCNC2)cc(OC)c1OC (stereo not given) [Troxipide]	1.07	1.1	0.998	0.995
COc1ccc(C[C@@H]2c3cc(OC)c(OC)cc3CC[N@+]2(C)CCC(=O)OCCCCCOC(=O)CC[N@@+]2(C)CCc3cc(OC)c(OC)cc3[C@H]2Cc2ccc(OC)c(OC)c2)cc1OC [Cisatracurium besylate]	1.06	1.05	1.02	0.994
O=C1OC(CN2CCOCC2)CN1/N=C/c1ccc([N+](=O)[O-])o1 (stereo not given) [Furaltadone hydrochloride]	0.0255 (active)	0.0192 (active)	0.878	0.856
Cc1onc(-c2ccccc2)c1-c1ccc(S(N)(=O)=O)cc1 [Valdecoxib]	0.981	0.993	1	0.983
CCC(C)(C)c1ccc(CC(C)CN2C[C@@H](C)O[C@@H](C)C2)cc1 (stereo not given in full) [Amorolfine hydrochloride]	1.01	1.03	1.01	0.963
